Reference: PubChem BioAssay
Active and inactive are the calls of the source.

Assays:
[1] = small molecules captured by biotinylated probe aFSTL3 – biochemical, small-molecule microarray, fluorescence 635/667, stem cell growth factor project, primary screen (AID 1064); settings: higher = more signal;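 note: measures binding of the biotinylated anti-FSTL3 antibody to printed compounds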
[2] = binders from COS7 lysate, DM2A8 probe, primary screen, torsin A project, cell lysate, small-molecule microarray, fluorescence 635/667 (AID 1065); settings: higher = more signal, COS7 lysate expressing mutant human TOR1A
[3] = small molecules captured by biotinylated probe aFGF2 – biochemical, small-molecule microarray, fluorescence 635/667, stem cell growth factor project, primary screen (AID 1067); settings: higher = more signal;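 note: measures binding of biotinylated aFGF2 protein to printed compounds on slides; z-score merges feature fluorescence and signal-to-noise across triplicate slides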
[4] = small molecules captured by biotinylated probe aFGF10 – biochemical, small-molecule microarray, fluorescence 635/667, stem cell growth factor project, primary screen (AID 1071); settings: higher = more signal;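 note: score merges 667 nm spot intensity and signal to noise from triplicate slides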
[5] = biological target: Neurogenic locus notch homolog protein 2 (Homo sapiens) (UniProt Q04721); test: small molecules binding Notch2 protein – biochemical, small-molecule microarray, 635 nm fluorescence, stem cell growth factors, primary screen (AID 1073); settings: higher = more signal
[6] = biological target: Pro-neuregulin-1, membrane-bound isoform (Homo sapiens) (UniProt Q02297); test: small molecules binding neuregulin-1 protein – biochemical, small-molecule microarray, fluorescence 635/667, psychiatric disease protein project, primary screen (AID 1075); settings: NRG1 binding, 635 nm fluorescence, higher = more signal;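 note: score combines 667 nm spot fluorescence with signal to noise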
[7] = system: Neuregulin-1 EGF-like domain; test: small molecules binding NRG1 EGF domain – biochemical, small-molecule microarray, 635 nm fluorescence, primary screen (AID 1081); settings: higher = more signal;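 note: binding of the protein to compounds printed on small-molecule microarray slides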
[8] = FRG1 expression reporter modulators in myotubes – cell-based, C2C12 myotubes, firefly/Renilla luciferase, luminescence, FRG1 inhibition for FSHD, primary screen (AID 1084); settings: FRG1 promoter luciferase, higher = more signal, called active from +8 up or from −8 down
[9] = small molecules captured by biotinylated probe aFST – biochemical, small-molecule microarray, fluorescence 635/667, stem cell growth factor project, primary screen (AID 1086); settings: higher = more signal;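 note: score merges 667 nm fluorescence with signal-to-noise of each printed compound spot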
[10] = binders of probe aHhip on microarray, primary screen, stem cell growth factor project, biochemical, small-molecule microarray, fluorescence 635/667 (AID 1087); settings: higher = more signal;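 note: score merges spot fluorescence at 667nm with spot signal to noise ratio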
[11] = system: PRMT1 (protein arginine N-methyltransferase 1); test: small molecules binding arginine methyltransferase PRMT1 – biochemical, small-molecule microarray, 635 nm fluorescence, primary screen (AID 1088); settings: higher = more signal;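 note: binding of Prmt1 protein to compounds spotted on small-molecule microarray slides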
[12] = growth effects on S. cerevisiae YJM789 – YJM789 clinical isolate, OD600, 24 h, basal, primary screen (AID 1089); settings: higher = more signal, called active from +8 up or from −8 down;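 note: growth of clinical yeast isolate S. cerevisiae YJM 789 seeded 1000 cells per well; test concentration not given here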
[13] = S. pombe growth modifiers, basal conditions – strain 972, OD600, 24 h, no modulator, primary screen (AID 1090);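 note: basal condition with compound alone and no growth modifier present; test concentration not given here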; settings: S. pombe 972 growth, higher = more signal, called active from +8 up or from −8 down
[14] = budding yeast growth modifiers under rapamycin – strain BY4716, OD600, 96 h, primary screen (AID 1091); note: test concentration not given here; settings: S. cerevisiae BY4716 + rapamycin, higher = more signal, called active from +8 up or from −8 down
[15] = biological target: Torsin-1A-interacting protein 2 (Homo sapiens) (UniProt Q8NFQ8); test: small molecules binding lysate-expressed LULL1 – cell lysate, human LULL1 lysate, 635/667 nm fluorescence, primary screen (AID 1092); settings: small-molecule microarray, hLULL1 lysate binding, 635 nm fluorescence; higher = more signal;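 note: probe is lysate of COS7 cells overexpressing human LULL1; score merges per-feature 667 nm fluorescence with signal-to-noise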
[16] = optical density change of DRC41 E. coli – strain DRC41, OD650, 24 h, E. coli filamentation project, primary screen (AID 1093);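 note: MC1000 strain lacking acrAB efflux and sulA so SOS filamentation is blocked; test concentration not given here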; settings: E. coli DRC41 growth, higher = more signal, called active from +8 up or from −8 down
[17] = probe aLefty2 binding to arrayed compounds – biochemical, biotinylated probe, 635/667 nm fluorescence, primary screen (AID 1094); settings: small-molecule microarray, higher = more signal;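 note: score merges spot fluorescence near 667 nm with spot signal-to-noise ratio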
[18] = system: Noggin (protein binding on small-molecule microarray); test: small molecules binding Noggin protein – biochemical, 635/667 nm fluorescence, primary screen (AID 1095); settings: 635 nm fluorescence, higher = more signal;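 note: score merges 667 nm feature fluorescence with signal to noise over triplicate slides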
[19] = biological target: Neurogenic locus notch homolog protein 3 (Homo sapiens) (UniProt Q9UM47); test: small molecules binding NOTCH3 protein – biochemical, 635/667 nm fluorescence, primary screen (AID 1096); settings: small-molecule microarray, 635 nm fluorescence, higher = more signal
[20] = probe aEGFR binding to arrayed compounds – biochemical, biotinylated probe, 635/667 nm fluorescence, primary screen (AID 1097); settings: small-molecule microarray, higher = more signal;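 note: probe is a biotinylated anti-EGFR antibody binding compounds printed on slides; score combines fluorescence near 667 nm and signal to noise of each spot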

Chain of Pro-neuregulin-1, membrane-bound isoform (Homo sapiens) (Q02297 whole entry, looked up, the tested form may be a part, canonical isoform): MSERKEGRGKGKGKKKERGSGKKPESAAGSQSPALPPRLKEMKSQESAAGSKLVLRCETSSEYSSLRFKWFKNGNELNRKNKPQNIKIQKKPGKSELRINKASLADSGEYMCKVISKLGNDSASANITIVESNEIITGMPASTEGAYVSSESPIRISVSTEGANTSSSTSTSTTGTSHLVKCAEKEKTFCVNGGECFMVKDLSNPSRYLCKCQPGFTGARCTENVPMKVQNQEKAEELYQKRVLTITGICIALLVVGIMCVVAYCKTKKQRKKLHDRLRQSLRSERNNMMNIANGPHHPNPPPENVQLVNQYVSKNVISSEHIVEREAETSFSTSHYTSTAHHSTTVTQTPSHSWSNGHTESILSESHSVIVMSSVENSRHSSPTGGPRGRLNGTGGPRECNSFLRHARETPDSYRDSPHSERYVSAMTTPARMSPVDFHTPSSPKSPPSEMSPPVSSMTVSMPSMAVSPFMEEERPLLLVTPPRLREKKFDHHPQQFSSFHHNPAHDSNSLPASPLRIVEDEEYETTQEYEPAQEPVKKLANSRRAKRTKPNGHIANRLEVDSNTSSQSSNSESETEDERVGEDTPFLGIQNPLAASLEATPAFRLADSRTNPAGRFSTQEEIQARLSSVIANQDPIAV
Chain of Neurogenic locus notch homolog protein 3 (Homo sapiens) (Q9UM47 whole entry, looked up): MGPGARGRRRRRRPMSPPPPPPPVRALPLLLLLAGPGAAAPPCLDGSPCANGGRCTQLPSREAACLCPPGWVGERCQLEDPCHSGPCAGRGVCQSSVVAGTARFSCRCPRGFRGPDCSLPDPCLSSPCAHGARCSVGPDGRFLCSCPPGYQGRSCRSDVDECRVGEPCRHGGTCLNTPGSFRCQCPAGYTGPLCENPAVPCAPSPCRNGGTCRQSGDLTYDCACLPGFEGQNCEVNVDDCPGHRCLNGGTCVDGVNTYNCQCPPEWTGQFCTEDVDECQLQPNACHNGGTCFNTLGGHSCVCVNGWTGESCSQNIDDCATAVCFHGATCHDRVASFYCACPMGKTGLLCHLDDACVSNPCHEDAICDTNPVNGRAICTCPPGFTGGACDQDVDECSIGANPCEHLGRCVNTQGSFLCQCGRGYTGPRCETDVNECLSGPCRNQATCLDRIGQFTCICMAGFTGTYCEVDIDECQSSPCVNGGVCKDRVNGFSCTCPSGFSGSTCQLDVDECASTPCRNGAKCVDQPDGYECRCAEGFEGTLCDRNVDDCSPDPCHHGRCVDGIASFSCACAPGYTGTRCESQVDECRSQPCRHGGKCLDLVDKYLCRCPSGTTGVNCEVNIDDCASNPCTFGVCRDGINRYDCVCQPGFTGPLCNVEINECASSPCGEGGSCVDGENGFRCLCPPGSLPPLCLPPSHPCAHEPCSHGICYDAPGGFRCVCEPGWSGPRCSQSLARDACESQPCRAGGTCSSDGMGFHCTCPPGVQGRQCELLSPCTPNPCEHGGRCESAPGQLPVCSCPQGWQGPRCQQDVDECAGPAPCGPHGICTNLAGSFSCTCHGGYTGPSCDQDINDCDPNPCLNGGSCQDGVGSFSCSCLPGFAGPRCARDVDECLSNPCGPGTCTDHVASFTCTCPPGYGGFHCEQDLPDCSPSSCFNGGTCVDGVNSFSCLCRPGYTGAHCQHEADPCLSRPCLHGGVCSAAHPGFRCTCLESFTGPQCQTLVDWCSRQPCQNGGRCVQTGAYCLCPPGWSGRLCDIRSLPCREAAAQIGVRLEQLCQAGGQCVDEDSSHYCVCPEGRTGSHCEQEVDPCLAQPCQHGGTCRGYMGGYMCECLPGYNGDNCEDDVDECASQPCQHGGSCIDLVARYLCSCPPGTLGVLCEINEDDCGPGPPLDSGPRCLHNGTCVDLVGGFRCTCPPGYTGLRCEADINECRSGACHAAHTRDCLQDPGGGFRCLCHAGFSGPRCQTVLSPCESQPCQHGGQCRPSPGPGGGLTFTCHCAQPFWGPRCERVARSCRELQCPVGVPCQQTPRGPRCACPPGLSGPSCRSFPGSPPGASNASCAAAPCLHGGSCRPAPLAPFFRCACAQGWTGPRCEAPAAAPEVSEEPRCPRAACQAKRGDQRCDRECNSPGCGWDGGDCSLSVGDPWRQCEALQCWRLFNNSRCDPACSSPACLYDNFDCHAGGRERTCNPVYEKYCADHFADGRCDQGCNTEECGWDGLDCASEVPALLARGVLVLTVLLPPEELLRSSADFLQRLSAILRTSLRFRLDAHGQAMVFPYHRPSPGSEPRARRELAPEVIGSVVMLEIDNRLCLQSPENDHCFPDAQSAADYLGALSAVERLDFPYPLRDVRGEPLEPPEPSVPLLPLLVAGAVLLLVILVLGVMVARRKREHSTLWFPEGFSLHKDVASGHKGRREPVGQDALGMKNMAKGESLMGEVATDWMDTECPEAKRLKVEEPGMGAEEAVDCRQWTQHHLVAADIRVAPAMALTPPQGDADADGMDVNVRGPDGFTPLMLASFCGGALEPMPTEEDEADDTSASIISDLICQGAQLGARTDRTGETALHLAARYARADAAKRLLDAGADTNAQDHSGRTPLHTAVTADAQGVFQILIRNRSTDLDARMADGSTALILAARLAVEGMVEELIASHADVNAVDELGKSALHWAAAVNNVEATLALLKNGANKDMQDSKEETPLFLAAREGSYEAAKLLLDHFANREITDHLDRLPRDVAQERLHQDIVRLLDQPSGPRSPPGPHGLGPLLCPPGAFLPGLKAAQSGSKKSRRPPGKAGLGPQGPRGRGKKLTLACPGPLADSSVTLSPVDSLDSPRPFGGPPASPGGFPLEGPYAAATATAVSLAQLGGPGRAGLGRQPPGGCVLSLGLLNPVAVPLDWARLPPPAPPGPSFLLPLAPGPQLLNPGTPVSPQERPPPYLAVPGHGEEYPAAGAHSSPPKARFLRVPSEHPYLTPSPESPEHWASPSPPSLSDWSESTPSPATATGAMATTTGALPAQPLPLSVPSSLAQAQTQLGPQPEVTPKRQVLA
Chain of Torsin-1A-interacting protein 2 (Homo sapiens) (Q8NFQ8 whole entry, looked up): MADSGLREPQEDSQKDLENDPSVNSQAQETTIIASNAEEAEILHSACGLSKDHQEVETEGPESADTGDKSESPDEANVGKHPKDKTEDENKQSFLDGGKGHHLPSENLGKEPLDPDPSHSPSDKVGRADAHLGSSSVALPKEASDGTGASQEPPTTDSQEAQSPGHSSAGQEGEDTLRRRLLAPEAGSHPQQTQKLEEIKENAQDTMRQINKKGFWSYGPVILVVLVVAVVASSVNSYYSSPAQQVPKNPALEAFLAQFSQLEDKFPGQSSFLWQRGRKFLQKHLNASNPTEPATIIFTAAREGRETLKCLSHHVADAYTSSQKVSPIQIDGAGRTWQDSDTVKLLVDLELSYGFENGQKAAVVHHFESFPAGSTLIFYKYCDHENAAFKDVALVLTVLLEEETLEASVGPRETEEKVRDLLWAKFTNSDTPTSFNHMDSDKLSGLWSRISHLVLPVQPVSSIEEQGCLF

| Structure (SMILES) | composite z-score [1] | composite z-score [2] | composite z-score [3] | composite z-score [4] | composite z-score [5] | composite z-score [6] | composite z-score [7] | z-score [8] | composite z-score [9] | composite z-score [10] | composite z-score [11] | z-score [12] | z-score [13] | z-score [14] | composite z-score [15] | z-score [16] | composite z-score [17] | composite z-score [18] | composite z-score [19] | composite z-score [20] |
| --- | --- | --- | --- | --- | --- | --- | --- | --- | --- | --- | --- | --- | --- | --- | --- | --- | --- | --- | --- | --- |
| O=C(NCCCCCNC(=O)/C(Cc1ccccc1)=N/O)OCc1ccccc1 | -0.51 | 0.148 | -0.25 | 0.293 | 0.421 | -0.181 | -0.422 | -0.213 (inactive) | 0.152 | -0.409 | -0.276 | -1.72 (inactive) | -1.43 (inactive) | -1.89 (inactive) | -0.625 | 2.16 (inactive) | -0.17 | 0.164 | 0.253 | -0.127 |
| CN(C)CCCNC(=O)[C@@H]1c2ccccc2C(=O)N(Cc2ccccc2Cl)[C@H]1c1ccc(CO)cc1 | -0.126 | 0.542 | -0.19 | 0.069 | -0.243 | 0.261 | -0.0724 | -1.96 (inactive) | -0.177 | -0.19 | 0.226 | -0.34 (inactive) | -1.32 (inactive) | -1.04 (inactive) | 2.25 | 0.596 (inactive) | -0.295 | -0.611 | -0.247 | 0.0733 |
| CCCCC(O)C1C=CC2C(=O)N(c3ccccc3)C(=O)C2N1Nc1ccc(C(C)C)cc1 (stereo not given) | -0.158 | -0.534 | 0.0662 | 0.47 | 1.44 | 1.85 | 0.697 | -0.875 (inactive) | 1.13 | -0.217 | 1.37 | 0.603 (inactive) | -0.582 (inactive) | 0.0624 (inactive) | 3.01 | -1.32 (inactive) | -0.122 | 0.49 | 1.03 | -0.067 |
| COCCOC(=O)N1C(=O)[C@@]2(c3cc(C#CC4=CCCCC4)ccc31)[C@H](c1ccc(OCCO)cc1)N1[C@H](c3ccccc3)[C@H](c3ccccc3)OC(=O)[C@H]1[C@@H]2C(=O)N1CCN(c2ncccn2)CC1 | 0.0516 | 0.504 | 0.0664 | 0.874 | 1.31 | 0.521 | 1.05 | -0.64 (inactive) | 0.59 | 0.0053 | 1.46 | 0.372 (inactive) | 1.23 (inactive) | 3.64 (inactive) | 1.73 | 1.37 (inactive) | 0.0444 | 0.788 | 1.1 | 0.0289 |
| COC(=O)[C@@]1(Cc2ccc(OC)cc2)[C@H]2c3cc(C(=O)N4CCCC4)n(Cc4c(-c5ccccc5)noc4C)c3C[C@H]2CN1C(=O)c1ccccc1 | 0.194 | 0.245 | 0.336 | 0.812 | 1.71 | 1.31 | 1.25 | 0.44 (inactive) | 1.73 | 1.79 | 0.525 | 0.729 (inactive) | 1.32 (inactive) | 1.77 (inactive) | 3.31 | 0.19 (inactive) | 0.422 | 0.658 | 1.04 | 0.374 |
| COCCOC(=O)N1C(=O)[C@@]2(c3cc(C#Cc4ccc(OC)cc4)ccc31)[C@H](C(=O)Nc1nc3ccccc3s1)[C@H]1C(=O)O[C@H](c3ccccc3)[C@H](c3ccccc3)N1[C@@H]2c1ccc(OCCO)cc1 | -0.51 | 0.661 | -0.0569 | 0.784 | 1.21 | 0.138 | 1.11 | 4.61 (inactive) | 0.632 | -0.0618 | 1.56 | 3.34 (inactive) | 2.1 (inactive) | 4.58 (inactive) | 1.02 | 0.575 (inactive) | -0.0699 | 1.54 | 1.13 | 0.0311 |
| [N-]=[N+]=Nc1ccccc1[C@H]1OC(c2ccc(OCCCO)cc2)=N[C@@]1(CCS(=O)(=O)c1ccccc1)C(=O)NCCN1CCOCC1 | 0.052 | 0.0825 | 0.115 | 0.839 | 1.28 | 1.35 | 1.12 | 5.72 (inactive) | 1.58 | -0.166 | 1.55 | 0.299 (inactive) | 1.13 (inactive) | 0.683 (inactive) | 3.3 | 0.17 (inactive) | 0.414 | 0.55 | 0.839 | 0.154 |
| COc1ccc([Si](C)(C)[C@@H]2[C@@H](CC(=O)N(CCO)Cc3ccccc3)O[C@]3(C(=O)N(Cc4cccc(N5CCOC5=O)c4)c4ccccc43)[C@H]2C)cc1 | -0.0388 | 1.02 | -0.117 | 0.476 | 0.0505 | 1.1 | 1.12 | -0.819 (inactive) | -0.0988 | -0.248 | 1.55 | -0.757 (inactive) | -0.21 (inactive) | 2.11 (inactive) | 1.96 | 1.37 (inactive) | -0.349 | 0.726 | 0.733 | -0.129 |
| O=C1OCC=C[C@H]2OC34C=CCN(Cc5ccccc5)C(=O)[C@H]3N(CCCCCCO)C(=O)[C@@H]4[C@@H]12 (stereo not given in full) | 0.329 | -0.443 | -0.191 | -0.0166 | -0.812 | 0.273 | 1.12 | -0.843 (inactive) | -0.474 | -0.249 | -0.325 | -0.997 (inactive) | 0.0262 (inactive) | -1.53 (inactive) | 1.76 | 2.11 (inactive) | 0.0124 | -0.742 | -0.153 | -0.159 |
| C=C(C)c1cc2c(c(CCCCCC)n1)[Si](C(C)C)(C(C)C)OC2 | -0.392 | -1.42 | -0.157 | -1.05 | -1.03 | -0.792 | -1.02 | -0.647 (inactive) | -0.437 | 0.0201 | -0.293 | 1.21 (inactive) | 0.653 (inactive) | -0.9 (inactive) | -1.03 | -1.17 (inactive) | -0.193 | -0.714 | -0.64 | -0.287 |
